In PubChem BioAssay AID1159580 (chemical genetic matrix, 2015):
Where “and” joins values, the source holds several entries; their conditions need not be identical. Identical values can stand only once. Hit rate of the full screen: of about 5,500 compounds, about 2,000 (36%) were called active. About 18% were inconclusive and are not listed. Rule as the data show it: active = normalized growth mostly below about 0.91 (no sharp cut-off); inconclusive = no clear call, values can overlap the other calls; inactive = mostly above about 0.92. The list shows a part of the results.

Assay: chemical genetic growth profiling, strain panel (AID 1159580);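 also: tested at 20 µM; growth read once vehicle control cultures reached saturation at 30 °C; 1 = growth at the plate median or of vehicle wells; lower values mean less growth of the strain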
Conditions: growth OD
[1] = S. cerevisiae deletion strains, locus YAL013W, strain DEP1, stronger effect = lower value
[2] = S. cerevisiae deletion strains, locus YBR021W, strain FUR4, stronger effect = lower value
[3] = S. cerevisiae deletion strains, locus YBR229C, strain ROT2, stronger effect = lower value
[4] = S. cerevisiae deletion strains, locus YCL029C, strain bik1, stronger effect = lower value
[5] = S. cerevisiae deletion strains, locus YDL035C, strain GPR1, stronger effect = lower value
[6] = S. cerevisiae deletion strains, locus YDL074C, strain BRE1, stronger effect = lower value
[7] = S. cerevisiae deletion strains, locus YDL101C, strain DUN1, stronger effect = lower value
[8] = S. cerevisiae deletion strains, locus YDL134C, strain PPH21, stronger effect = lower value
[9] = S. cerevisiae deletion strains, locus YDL185W, strain tfp1, stronger effect = lower value
[10] = S. cerevisiae deletion strains, locus YDL192W, strain arf1, stronger effect = lower value
[11] = S. cerevisiae deletion strains, locus YDR101C, strain arx1, stronger effect = lower value
[12] = S. cerevisiae deletion strains, locus YDR150W, strain NUM1, stronger effect = lower value
[13] = S. cerevisiae deletion strains, locus YDR162C, strain NBP2, stronger effect = lower value
[14] = S. cerevisiae deletion strains, locus YDR318W, strain mcm21, stronger effect = lower value
[15] = S. cerevisiae deletion strains, locus YDR388W, stronger effect = lower value
[16] = S. cerevisiae deletion strains, locus YDR502C, strain sam2, stronger effect = lower value
[17] = S. cerevisiae deletion strains, locus YEL061C, strain CIN8, stronger effect = lower value
[18] = S. cerevisiae deletion strains, locus YER110C, stronger effect = lower value
[19] = S. cerevisiae deletion strains, locus YER155C, strain BEM2, stronger effect = lower value
[20] = S. cerevisiae deletion strains, locus YER167W, strain BCK2, stronger effect = lower value
[21] = S. cerevisiae deletion strains, locus YGL078C, strain dbp3, stronger effect = lower value
[22] = S. cerevisiae deletion strains, locus YGL086W, strain mad1, stronger effect = lower value
[23] = S. cerevisiae deletion strains, locus YGL248W, strain PDE1, stronger effect = lower value
[24] = S. cerevisiae deletion strains, locus YGR078C, strain PAC10, stronger effect = lower value
[25] = S. cerevisiae deletion strains, locus YGR135W, strain pre9, stronger effect = lower value
[26] = S. cerevisiae deletion strains, locus YGR229C, strain SMI1, stronger effect = lower value
[27] = S. cerevisiae deletion strains, locus YGR252W, strain gcn5, stronger effect = lower value
[28] = S. cerevisiae deletion strains, locus YHR030C, strain SLT2, stronger effect = lower value
[29] = S. cerevisiae deletion strains, locus YHR079C, strain IRE1 (second series), stronger effect = lower value
[30] = S. cerevisiae deletion strains, locus YHR094C, strain hxt1, stronger effect = lower value
[31] = S. cerevisiae deletion strains, locus YHR129C, strain ARP1, stronger effect = lower value
[32] = S. cerevisiae deletion strains, locus YHR200W, strain rpn10, stronger effect = lower value
[33] = S. cerevisiae deletion strains, locus YIL066C, strain RNR3, stronger effect = lower value
[34] = S. cerevisiae deletion strains, locus YIL073C, strain SPO22, stronger effect = lower value
[35] = S. cerevisiae deletion strains, locus YIL125W, strain kgd1, stronger effect = lower value
[36] = S. cerevisiae deletion strains, locus YIR030C, strain dcg1, stronger effect = lower value
[37] = S. cerevisiae deletion strains, locus YJL095W, strain BCK1, stronger effect = lower value
[38] = S. cerevisiae deletion strains, locus YJL134W, strain LCB3, stronger effect = lower value
[39] = S. cerevisiae deletion strains, locus YJL168C, strain set2, stronger effect = lower value
[40] = S. cerevisiae deletion strains, locus YJL187C, strain SWE1 (second series), stronger effect = lower value
[41] = S. cerevisiae deletion strains, locus YJR043C, strain POL32, stronger effect = lower value
[42] = S. cerevisiae deletion strains, locus YJR075W, strain HOC1, stronger effect = lower value
[43] = S. cerevisiae deletion strains, locus YKL009W, strain mrt4, stronger effect = lower value
[44] = S. cerevisiae deletion strains, locus YKL068W, stronger effect = lower value
[45] = S. cerevisiae deletion strains, locus YKL085W, strain MDH1 (second series), stronger effect = lower value
[46] = S. cerevisiae deletion strains, locus YKL085W, strain MDH1, stronger effect = lower value
[47] = S. cerevisiae deletion strains, locus YKL190W, strain CNB1, stronger effect = lower value
[48] = S. cerevisiae deletion strains, locus YKR001C, strain vps1, stronger effect = lower value
[49] = S. cerevisiae deletion strains, locus YLR039C, strain RIC1, stronger effect = lower value
[50] = S. cerevisiae deletion strains, locus YLR058C, strain SHM2, stronger effect = lower value
[51] = S. cerevisiae deletion strains, locus YLR102C, strain apc9, stronger effect = lower value
[52] = S. cerevisiae deletion strains, locus YLR262C, strain YPT6, stronger effect = lower value
[53] = S. cerevisiae deletion strains, locus YLR268W, strain sec22, stronger effect = lower value
[54] = S. cerevisiae deletion strains, locus YLR330W, strain CHS5, stronger effect = lower value
[55] = S. cerevisiae deletion strains, locus YLR342W, strain FKS1 (second series), stronger effect = lower value
[56] = S. cerevisiae deletion strains, locus YLR371W, strain rom2, stronger effect = lower value
[57] = S. cerevisiae deletion strains, locus YLR418C, strain cdc73, stronger effect = lower value
[58] = S. cerevisiae deletion strains, locus YML016C, strain PPZ1, stronger effect = lower value
[59] = S. cerevisiae deletion strains, locus YML032C, strain rad52, stronger effect = lower value
[60] = S. cerevisiae deletion strains, locus YML124C, strain tub3, stronger effect = lower value
[61] = S. cerevisiae deletion strains, locus YMR078C, strain ctf18, stronger effect = lower value
[62] = S. cerevisiae deletion strains, locus YMR223W, strain ubp8, stronger effect = lower value
[63] = S. cerevisiae deletion strains, locus YMR263W, strain SAP30, stronger effect = lower value
[64] = S. cerevisiae deletion strains, locus YMR307W, strain GAS1, stronger effect = lower value
[65] = S. cerevisiae deletion strains, locus YNL067W, strain RPL9B, stronger effect = lower value
[66] = S. cerevisiae deletion strains, locus YNL128W, strain TEP1, stronger effect = lower value
[67] = S. cerevisiae deletion strains, locus YNL153C, strain GIM3, stronger effect = lower value
[68] = S. cerevisiae deletion strains, locus YNL233W, strain BNI4, stronger effect = lower value
[69] = S. cerevisiae deletion strains, locus YNL250W, strain rad50, stronger effect = lower value
[70] = S. cerevisiae deletion strains, locus YNL271C, strain bni1, stronger effect = lower value
[71] = S. cerevisiae deletion strains, locus YNL298W, strain CLA4, stronger effect = lower value
[72] = S. cerevisiae deletion strains, locus YNL307C, strain MCK1, stronger effect = lower value
[73] = S. cerevisiae deletion strains, locus YNL322C, strain KRE1, stronger effect = lower value
[74] = S. cerevisiae deletion strains, locus YNR052C, strain pop2, stronger effect = lower value
[75] = S. cerevisiae deletion strains, locus YOL006C, strain TOP1, stronger effect = lower value
[76] = S. cerevisiae deletion strains, locus YOL012C, strain htz1
[77] = S. cerevisiae deletion strains, locus YOL147C, strain pex11, stronger effect = lower value
[78] = S. cerevisiae deletion strains, locus YOR061W, strain CKA2, stronger effect = lower value
[79] = S. cerevisiae deletion strains, locus YOR069W, strain VPS5, stronger effect = lower value
[80] = S. cerevisiae deletion strains, locus YOR136W, strain idh2, stronger effect = lower value
[81] = S. cerevisiae deletion strains, locus YOR144C, strain elg1, stronger effect = lower value
[82] = S. cerevisiae deletion strains, locus YOR184W, strain ser1, stronger effect = lower value
[83] = S. cerevisiae deletion strains, locus YOR316C, strain cot1, stronger effect = lower value
[84] = S. cerevisiae deletion strains, locus YPL055C, strain LGE1, stronger effect = lower value
[85] = S. cerevisiae deletion strains, locus YPL241C, strain CIN2, stronger effect = lower value
[86] = S. cerevisiae deletion strains, locus YPR119W, strain clb2, stronger effect = lower value
[87] = S. cerevisiae deletion strains, locus YPR141C, strain kar3, stronger effect = lower value
[88] = S. cerevisiae deletion strains, locus YPR163C, strain tif3, stronger effect = lower value
[89] = S. cerevisiae deletion strains, locus YPR167C, strain met16, stronger effect = lower value
[90] = S. cerevisiae deletion strains, strain wtn01, stronger effect = lower value
[91] = S. cerevisiae strains, strain wild type, stronger effect = lower value

Measured: normalized growth

c1ccc2c(c1)cc1ccc3cccc4ccc2c1c34
inactive: [1] 1.03 | [2] 1.05 | [3] 1.02 | [4] 0.995 | [5] 1.03 | [6] 1.06 | [7] 1.03 | [8] 1.02 | [9] 0.995 | [10] 0.994 | [11] 0.995 | [12] 1.02 | [13] 1.03 | [14] 0.996 | [15] 0.988 | [16] 1.02 | [17] 1.02 | [18] 0.981 | [19] 1.01 | [20] 1.03 | [21] 0.988 | [22] 0.993 | [23] 1.02 | [24] 1.03 | [25] 1.01 | [26] 1.05 | [27] 1 | [28] 1.01 and 0.927 | [29] 0.982 | S. cerevisiae deletion strains, locus YHR079C, strain IRE1, stronger effect = lower value 0.988 | [30] 0.993 | [31] 1.02 | [32] 0.998 | [33] 1.02 | [34] 1.02 | [35] 1.01 | [36] 0.991 | [37] 1.05 and 0.943 | [38] 1.01 | [39] 0.989 | [40] 1.03 | [41] 1.06 | S. cerevisiae deletion strains, locus YJR066W, strain TOR1, stronger effect = lower value 0.903 | [42] 1.02 | [43] 0.994 | [44] 1 | [45] 1.01 | [46] 1.01 | [47] 1.01 | [48] 0.994 | [49] 1.02 | [50] 1.02 | [51] 0.99 | S. cerevisiae deletion strains, locus YLR113W, strain HOG1, stronger effect = lower value 0.961 | [52] 1.04 | [53] 1.01 | [54] 1.01 | [55] 1.01 | [56] 0.994 | [57] 1.03 | [58] 1.02 | [59] 0.996 | [60] 0.996 | [61] 1.01 | [62] 1.01 | [63] 1.03 | [64] 1.02 | [65] 1.04 | [66] 1.04 | [67] 1.02 | S. cerevisiae deletion strains, locus YNL183C, strain NPR1, stronger effect = lower value 0.884 | [68] 1.03 | [69] 0.998 | [70] 1 | [71] 1.01 | [72] 0.993 | [73] 1.02 | [74] 0.982 | [75] 1.04 | [76] 0.939 | [77] 0.992 | [78] 1.01 | [79] 1.04 | [80] 0.99 | [81] 0.989 | [82] 1.01 | S. cerevisiae deletion strains, locus YOR231W, strain MKK1, stronger effect = lower value 0.979 | [83] 0.992 | [84] 1.08 | [85] 1.03 | S. cerevisiae deletion strains, locus YPL256C, strain CLN2, stronger effect = lower value 0.996 | [86] 0.983 | [87] 1 | [88] 0.995 | [89] 1 | [90] 1.01 | [91] 1.01

CCCn1c(C)c(C(=O)c2ccc3ccccc3c2)c2ccccc21
inactive: S. cerevisiae deletion strains, locus YAL040C, strain CLN3, stronger effect = lower value 0.99 | S. cerevisiae deletion strains, locus YCL061C, strain MRC1 (second series), stronger effect = lower value 0.99 | [12] 1.01 | S. cerevisiae deletion strains, locus YDR363W, strain ESC2, stronger effect = lower value 0.96 | S. cerevisiae deletion strains, locus YER002W, strain NOP16, stronger effect = lower value 0.999 | [64] 1.01 | S. cerevisiae deletion strains, locus YNL175C, strain NOP13, stronger effect = lower value 0.974 | S. cerevisiae deletion strains, locus YNL197C, strain WHI3, stronger effect = lower value 0.977 | S. cerevisiae deletion strains, locus YNL224C, strain SQS1, stronger effect = lower value 1 | [73] 0.991 | S. cerevisiae deletion strains, locus YOR083W, strain WHI5 (second series), stronger effect = lower value 0.995

Cc1ccc2cc3c(ccc4ccccc43)c3c2c1CC3
inactive: [1] 0.998 | [2] 0.988 | [3] 0.982 | [4] 0.954 | [5] 0.916 | [6] 0.963 | [7] 0.973 | [8] 0.997 | [9] 0.99 | [11] 0.96 | [12] 1 | [15] 0.96 | [17] 0.994 | [18] 0.952 | [19] 0.997 | [20] 0.917 | [21] 1 | [23] 0.981 | [24] 0.957 | [25] 0.924 | [26] 0.841 | [27] 0.922 | [29] 0.954 | [30] 0.981 | [31] 0.983 | [32] 0.933 | [33] 0.949 | [34] 0.906 | [35] 0.941 | [36] 0.961 | [37] 0.828 | [38] 0.99 | [39] 0.967 | [40] 0.99 | [41] 0.993 | [42] 0.904 | [43] 0.999 | [44] 0.997 | [45] 0.999 | [46] 0.999 | [47] 0.958 | [50] 0.981 | [51] 0.983 | [54] 0.986 | [55] 0.91 | [56] 0.974 | [58] 0.987 | [59] 0.908 | [60] 0.98 | [61] 0.959 | [63] 0.986 | [64] 0.711 | [65] 0.985 | [66] 0.931 | [67] 1.03 | [68] 0.933 | [69] 0.966 | [70] 0.959 | [71] 0.949 | [73] 0.998 | [74] 0.951 | [75] 0.937 | [76] 0.778 | [78] 0.98 | [79] 0.988 | [80] 0.927 | [81] 0.963 | [83] 0.981 | [84] 0.931 | [85] 1 | [86] 0.976 | [87] 0.983 | [88] 0.916 | [89] 0.968 | [90] 0.928 | [91] 0.97
active: [10] 0.795 | [13] 0.626 | [14] 0.884 | [16] 0.868 | [22] 0.894 | [28] 0.837 | [48] 0.685 | [49] 0.64 | [52] 0.568 | [53] 0.838 | [57] 0.532 | [62] 0.844 | [72] 0.591 | [77] 0.896 | [82] 0.559
